Laboratory results taken from PubChem BioAssay (NCI).
The panel holds about 79,000 compounds, 15% with a hit somewhere; the sample as a whole holds those more often. Activity calls are given as the source filed them. No stated cut-off is given here; in the data, active means growth inhibition above about 70%; inactive means the rest.

How the values were obtained:
[1] = NCI Yeast Anticancer Drug Screen. Data for the rad52 strain (AID 147);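 further: 0% = growth of vehicle-treated control cultures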; details: S. cerevisiae rad52 mutant growth inhibition, stronger effect = higher value
Method in brief: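 Growth of repair-deficient yeast cells was compared between compound-treated and vehicle-treated cultures to give percent inhibition.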

[2] = NCI Yeast Anticancer Drug Screen. Data for the wt1 strain (AID 149);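 further: 0% = growth of vehicle-treated wt1 cultures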; details: S. cerevisiae wt1 strain (SPY 50644) growth inhibition, stronger effect = higher value
Method in brief: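 Growth inhibition read against vehicle controls after compound exposure of the wt1 yeast strain.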

[3] = NCI Yeast Anticancer Drug Screen. Data for the rad50EPP+ strain (AID 151);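 further: 0% = growth of vehicle-treated control cultures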; details: S. cerevisiae rad50 mutant strain, stronger effect = higher value
Method in brief: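 Measured: growth inhibition of rad50EPP+ yeast. Reference: vehicle-treated controls. Screen uses strains with defined genetic alterations in DNA damage repair or cell cycle control.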

[4] = NCI Yeast Anticancer Drug Screen. Data for the mgt1 strain (AID 153); details: S. cerevisiae mgt1 mutant growth inhibition, stronger effect = higher value
Method in brief: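 Compounds were applied to mgt1 mutant yeast, and growth was then compared against vehicle-treated control cultures to give percent inhibition.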

[5] = NCI Yeast Anticancer Drug Screen. Data for the rad50 strain (AID 155);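 further: 0% = growth of vehicle-only cultures of the same strain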; details: S. cerevisiae rad50 strain growth inhibition, stronger effect = higher value
Method in brief: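 Readout: growth inhibition relative to vehicle-treated cultures. Compound exposure was carried out in a genetically defined yeast strain deficient in DNA damage repair.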

[6] = NCI Yeast Anticancer Drug Screen. Data for the mec2-1 strain (AID 157); details: S. cerevisiae mec2-1 strain, stronger effect = higher value
Method in brief: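 Compounds were applied to mec2-1 yeast cells. Their growth was then compared with that of vehicle-treated cultures to give growth inhibition.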

[7] = NCI Yeast Anticancer Drug Screen. Data for the sgs1 mgt1 strain (AID 161);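 further: 0% = growth of cultures given vehicle only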; details: S. cerevisiae sgs1 mgt1 strain, stronger effect = higher value
Method in brief: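 Growth of a repair-deficient yeast mutant was monitored after compound treatment and expressed as inhibition relative to vehicle-treated cultures.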

[8] = NCI Yeast Anticancer Drug Screen. Data for the CLN2oe strain (AID 163);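 further: 0% = growth of vehicle-only control cultures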; details: S. cerevisiae CLN2oe strain, stronger effect = higher value
Method in brief: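 Cells of an engineered yeast line with disturbed cell-cycle regulation are treated with compound. Inhibition of growth is then calculated relative to the vehicle-treated reference.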

[9] = NCI Yeast Anticancer Drug Screen. Data for the cln2 rad14 strain (AID 165);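 further: 0% = growth equal to vehicle treated cultures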; details: S. cerevisiae cln2 rad14 strain, stronger effect = higher value
Method in brief: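 Strain: cln2 rad14 yeast, altered in cell cycle control and DNA damage repair. Read-out: growth inhibition vs vehicle.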

[10] = NCI Yeast Anticancer Drug Screen. Data for the bub3 strain (AID 167); details: S. cerevisiae bub3 mutant strain, stronger effect = higher value
Method in brief: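 Readout: yeast growth inhibition, expressed relative to vehicle-only wells. The test organism is a mutant strain from a panel with lesions in DNA repair or checkpoint genes.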

[11] = NCI Yeast Anticancer Drug Screen. Data for the wt2 strain (AID 169);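 further: 0% = growth of vehicle-treated yeast cultures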; details: S. cerevisiae wt2 strain growth inhibition, stronger effect = higher value
Method in brief: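 Growth of compound-treated yeast is measured and expressed as inhibition relative to vehicle-only controls.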

[12] = NCI Yeast Anticancer Drug Screen. Data for the mlh1 strain (AID 171);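 further: 0% = growth of vehicle-treated control cultures of the same strain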; details: S. cerevisiae mlh1 strain growth inhibition, stronger effect = higher value
Method in brief: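 Test agents were incubated with yeast bearing a defined DNA damage repair or cell cycle control alteration; values are growth inhibition normalised to vehicle-treated cultures.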

[13] = NCI Yeast Anticancer Drug Screen. Data for the sgs1 strain (AID 173);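 further: 0% = growth of vehicle-only control cultures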; details: S. cerevisiae sgs1 mutant, stronger effect = higher value
Method in brief: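 Strain with an altered DNA repair or cell cycle pathway exposed to compound. Growth then measured. Value = inhibition versus vehicle control.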

[14] = NCI Yeast Anticancer Drug Screen. Data for the mlh1 rad18 strain (AID 175); details: S. cerevisiae mlh1 rad18 strain growth inhibition, stronger effect = higher value
Method in brief: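 A repair-deficient yeast strain is exposed to test compound, and growth is scored relative to vehicle-treated controls.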

[15] = NCI Yeast Anticancer Drug Screen. Data for the rad18 strain (AID 177); details: S. cerevisiae rad18 mutant growth inhibition, stronger effect = higher value
Method in brief: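 DNA-repair-defective yeast; compound treatment; growth inhibition scored against vehicle.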

[16] = at 5.0 µM (retest, dose inferred, filed as 0.5)
[17] = at 50.0 µM (retest, dose inferred, filed as 5.0)

Measured: growth inhibition

S=C(Nc1ccc(Cl)c(Cl)c1)SCc1ccc2c(c1)OCO2
active: [1]; at 11.0 µM 99% | [1]; at 33.0 µM 99% | [1]; at 100.0 µM 94% | [2]; at 11.0 µM 100% | [2]; at 33.0 µM 99% | [2]; at 100.0 µM 96% | [3]; at 3.7 µM 84% | [3]; at 11.0 µM 99% | [3]; at 33.0 µM 99% | [3]; at 100.0 µM 97% | [4]; at 11.0 µM 99% | [4]; at 33.0 µM 99% | [4]; at 100.0 µM 97% | [5]; at 11.0 µM 99% | [5]; at 33.0 µM 99% | [5]; [17] 97% | [5]; at 50.0 µM 87.3% | [5]; at 100.0 µM 94% | [6]; [16] 78% | [6]; at 11.0 µM 100% | [6]; at 33.0 µM 99% | [6]; [17] 98% | [6]; at 50.0 µM 92.1% | [6]; at 100.0 µM 97% | [7]; [16] 77% | [7]; [17] 98% | [7]; at 50.0 µM 89.6% | [8]; at 11.0 µM 99% | [8]; at 33.0 µM 99% | [8]; at 100.0 µM 93% | [9]; [17] 97% | [9]; at 50.0 µM 87.6% | [10]; [16] 76% | [10]; at 11.0 µM 99% | [10]; at 33.0 µM 99% | [10]; [17] 98% | [10]; at 50.0 µM 88.2% | [10]; at 100.0 µM 96% | [11]; at 3.7 µM 90% | [11]; at 11.0 µM 100% | [11]; at 33.0 µM 100% | [11]; at 100.0 µM 97% | [12]; at 11.0 µM 99% | [12]; at 33.0 µM 99% | [12]; at 100.0 µM 95% | [13]; at 11.0 µM 99% | [13]; at 33.0 µM 99% | [13]; at 100.0 µM 96% | [14]; [16] 90% | [14]; [17] 97% | [14]; at 50.0 µM 88.7% | [15]; at 11.0 µM 99% | [15]; at 33.0 µM 99% | [15]; at 100.0 µM 96%
inactive: [1]; at 1.2 µM 6% | [1]; at 3.7 µM 54% | [2]; at 1.2 µM 1% | [2]; at 3.7 µM 49% | [3]; at 1.2 µM 27% | [4]; at 1.2 µM -2% | [4]; at 3.7 µM 15% | [5]; at 1.2 µM -4% | [5]; at 3.7 µM 40% | [5]; [16] 52% | [6]; at 1.2 µM -2% | [6]; at 3.7 µM 6% | [8]; at 1.2 µM -4% | [8]; at 3.7 µM -13% | [9]; [16] 5% | [10]; at 1.2 µM -7% | [10]; at 3.7 µM 29% | [11]; at 1.2 µM 14% | [12]; at 1.2 µM -6% | [12]; at 3.7 µM 66% | [13]; at 1.2 µM 6% | [13]; at 3.7 µM 38% | [15]; at 1.2 µM -7% | [15]; at 3.7 µM 34%
